Screening results: PubChem, National Center for Advancing Translational Sciences (NCATS)
Many of the other results were omitted from the sample, so hits are more common in it than they were.
Methyltransferases = Primary Screen for Target Class Profiling of Small Molecule Inhibitors of Methyltransferases; calls only at 40 µM; purified enzyme, MTase-Glo SAH luminescence; hits give low values; 25,000 tested, 3.9% active; AID 1745853, 2022; call rule not given here
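Each enzyme was reacted with SAM and its substrate, with compounds tested once at 40 uM; SAH formed was read by MTase-Glo luminescence.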
Active calls of the source: *; ! = not active in a repeat. % is set by controls: 0 for no effect and ±100 for the full control effect.

What do the screens show for `C=C(C)C(=O)O[C@H]1[C@H]2C(=C)C(=O)O[C@@H]2/C=C(\CO)CC/C=C(/C=O)[C@@H]1O`?
Methyltransferases: inactive

How did Cc1noc2c(N3CCOCC3)cc(-c3cccnc3)nc12 do in these assays?
Methyltransferases: inactive

What do the screens show for `C=C1C(=O)O[C@@H]2/C=C(\CO)CC/C=C(/C=O)C[C@H](O)[C@@H]12`?
Methyltransferases: active

Results for O=C(NCC1CCCO1)c1cc(-c2ccccc2F)cc2c1OCCN2Cc1cccnc1 (configuration not stated) ?
Methyltransferases: inactive

How did O=C(c1ccc(F)cc1)N1CCC(C(=O)N2CCCC(c3nc4ccncc4[nH]3)C2)CC1 (configuration not stated) do in these assays?
Methyltransferases: inactive

What do the screens show for `COc1cccc(-c2cc(NCc3ccc4c(c3)OCO4)nc(N)n2)c1`?
Methyltransferases: active

Results for C=C(C(=O)O)[C@H]1C[C@]2(C)C(=O)CC[C@]23O[C@H]1C[C@@H]3C ?
Methyltransferases: active

How did CCC(C)NC(=O)c1ccc2c(=O)n(C(C)C)c3nn(CC(=O)NCc4ccc(C)cc4)c(=O)n3c2c1 (configuration not stated) do in these assays?
Methyltransferases: inactive

What do the screens show for `COc1ccc(Cn2c(=O)c3ccccc3n3c(-c4ccc(O)cc4)nnc23)cc1`?
Methyltransferases: inactive

What do the screens show for `O=C(Cn1c(=O)oc2ccccc21)N1CCCC(Cc2noc(-c3ccccc3)n2)C1` (configuration not stated)?
Methyltransferases: inactive

What do the screens show for `COC(=O)c1ncn2c1C(=O)N(c1ccc3c(c1)OCCO3)C(C)(C(=O)NCCCOC(C)C)C2` (configuration not stated)?
Methyltransferases: inactive

How did C=Cc1ccc(Cn2nc3n(CCC)c(=O)c4ccc(C(=O)NC(C)C)cc4n3c2=O)cc1 do in these assays?
Methyltransferases: inactive

Results for COc1ccc(Cc2nnc3ccc(C(=O)N4CCN(Cc5ccccc5)CC4)cn23)cc1 ?
Methyltransferases: inactive

How did Cn1c(=O)n(C)c2cc(S(=O)(=O)Nc3ccccc3)c(Cl)cc21 do in these assays?
Methyltransferases: inactive

How did CN(CC1CCOC1)S(=O)(=O)c1cccs1 (configuration not stated) do in these assays?
Methyltransferases: inactive

Results for Cc1ccccc1Cn1nc2n(Cc3ccccc3)c(=O)c3ccc(C(=O)NC(C)C)cc3n2c1=O ?
Methyltransferases: inactive

How did CCCn1c(=O)c2ccc(C(=O)NC(C)C)cc2n2c(=O)n(Cc3cc(C)ccc3C)nc12 do in these assays?
Methyltransferases: inactive

Results for COc1cccc(-c2cc(-c3cccs3)nc3c(C)noc23)c1 ?
Methyltransferases: inactive

What do the screens show for `CS(=O)(=O)c1ccc(CN2CCC(C(O)c3ccccn3)CC2)cc1` (configuration not stated)?
Methyltransferases: inactive

What do the screens show for `Nc1ncnc2c1c(-c1cnc3[nH]ccc3c1)nn2C1CCCC1`?
Methyltransferases: active

What do the screens show for `CCOC(=O)c1cc2n(n1)CC(C)(C(=O)NCc1ccc(F)cc1)N(c1ccccc1C)C2=O` (configuration not stated)?
Methyltransferases: inactive

How did O=C(CCCn1cncn1)N1CCCC(CCc2ccccc2C(F)(F)F)C1 (configuration not stated) do in these assays?
Methyltransferases: inactive

What do the screens show for `CNCCC(Oc1ccccc1OC)c1ccccc1` (configuration not stated)?
Methyltransferases: inactive

Results for CC(C)(O)C1CC=C(C(=O)OC[C@H]2O[C@@H](Oc3cc(C(=O)O)cc(O)c3O)[C@H](O)[C@@H](O)[C@@H]2O)CC1 (some centres not stated) ?
Methyltransferases: active

How did CC(=O)Nc1c2n(c3ccccc13)CC(C)(C(=O)NC1CCCCC1)N(C1CCCCC1)C2=O (configuration not stated) do in these assays?
Methyltransferases: inactive

How did CCn1cc(CN2C[C@@H](CO)[C@H](NC(=O)COC)C2)c2ccccc21 do in these assays?
Methyltransferases: inactive

Results for CC(=O)NCCCCn1c2c(c3ccccc31)C(=O)NCC2 ?
Methyltransferases: active

Results for COC1CC(O[C@H]2CC[C@]3(C)C4CC[C@]5(C)C(C6=CC(=O)OC6)=CCC56OC46CC[C@@H]3C2)OC(C)C1O[C@@H]1O[C@H](CO[C@@H]2O[C@H](CO)[C@@H](O)[C@H](O)[C@H]2O)[C@@H](O)[C@H](O)[C@H]1O (some centres not stated) ?
Methyltransferases: inactive

What do the screens show for `COc1ccc(C(O)C(C)OC2OC(CO)C(O)C(O)C2O)cc1` (configuration not stated)?
Methyltransferases: inactive

What do the screens show for `COc1cc(C(O)C2COC(c3ccc(OC4OC(CO)C(O)C(O)C4O)c(OC)c3)C2CO)ccc1O` (configuration not stated)?
Methyltransferases: inactive

How did O=C1CCCN1c1ccc(CN2CC(=O)N(Cc3ccccc3)c3ccccc3S2(=O)=O)cc1 do in these assays?
Methyltransferases: inactive
